VP16 counter = Gal4-VP16 reporter inhibition counter-screen. 3.5% of 310,000 active. Drosophila S2 Gal4-VP16 UAS-luciferase, luminescence, 20 h. Potency, µM (highest dose often 53.6 µM), hits mostly inhibitors. AID 2546;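 note: Gal4-VP16 expression switched on by copper sulfate through the metallothionein promoter; nearly all actives have a fitted effect of over 50% in size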
RORg inh = inhibitors of mouse ROR gamma transcriptional activity; P51450; Drosophila S2 Gal4-RORgamma UAS-luciferase reporter, 20 h; Potency, µM (top dose mostly 53.6 µM), actives largely listed as inhibitors; 5.4% of 310,000 active; AID 2551; note: nearly all actives have a fitted effect of over 60% in size
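Stable Schneider cell line, Gal4 DNA-binding domain fused to ROR gamma, UAS-luciferase. Cmpd 1 hr RT → CuSO4 700 uM final → 20 hr RT → luciferase reagent 10 min → luminescence.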
CtBP-E1A inh = blocks the CtBP interaction with E1A. AID 651724. 0.49% of 340,000 active. AlphaScreen GST-E1A/His-CtBP binding, 1536-well; active compounds read low. activity change, % (test concentration not listed); in the data active = activity change below about -65%; inconclusive = mostly about -30% to -63%
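Steps: dispense buffer (Tris pH 8.0, NaCl 300 mM, TCEP 1 mM, BSA, Tween 20); add 5X protein mix (GST-E1A, His-CtBP, 125 nM each); pin 23 nL compound; 2 h at 37 °C, dark; add 5X beads (50 ug/mL); 1 h; read.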
PKM2 activator = increases activity of human pyruvate kinase M2. P14618. purified PKM2, Kinase-Glo ATP luminescence, activation; response scale: 0% is enzyme alone, no compound. Potency, µM (doses to about 57.5 µM), most hits filed as activators. 0.34% of 260,000 active; note: nearly all actives have a fitted effect of over 55% in size
Target sequence (P14618 whole entry, looked up): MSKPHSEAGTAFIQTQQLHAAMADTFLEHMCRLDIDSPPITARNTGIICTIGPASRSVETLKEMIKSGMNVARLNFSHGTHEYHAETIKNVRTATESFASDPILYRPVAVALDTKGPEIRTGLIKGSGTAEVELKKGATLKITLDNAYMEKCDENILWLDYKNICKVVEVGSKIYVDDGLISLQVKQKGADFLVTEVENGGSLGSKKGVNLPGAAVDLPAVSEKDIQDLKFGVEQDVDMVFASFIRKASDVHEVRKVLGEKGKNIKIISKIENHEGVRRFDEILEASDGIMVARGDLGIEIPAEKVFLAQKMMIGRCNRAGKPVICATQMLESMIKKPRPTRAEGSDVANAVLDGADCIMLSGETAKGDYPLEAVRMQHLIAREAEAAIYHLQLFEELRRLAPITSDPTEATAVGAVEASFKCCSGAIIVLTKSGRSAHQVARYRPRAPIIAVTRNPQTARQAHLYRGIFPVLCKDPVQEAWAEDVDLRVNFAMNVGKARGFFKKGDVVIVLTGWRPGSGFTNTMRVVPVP
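Purified hPK-M2 (>95% pure) converted ADP (0.1 mM final) to ATP with 0.5 mM PEP in 50 mM imidazole pH7.2, KCl, MgCl2, Tween 20, BSA; 1 h at room temperature. ATP detected by Kinase-Glo luminescence.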
Six1-Eya2 inh = Six1/Eya2 interaction inhibition | Q15475+O00167 | AlphaScreen GST-Six1/His-Eya2 binding, biochemical; active compounds read low | activity change, % (concentration not given with the values) | 0.56% of 360,000 active; in the data active = activity change below about -65%; inconclusive = mostly about -30% to -63%
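GST-Six1 + His-Eya2 (5X stock: 250/500 nM); Tris pH 8.0, 300 mM NaCl, 0.05% BSA, 0.02% Tween 20; GSH donor/Ni acceptor beads; 1 h 37 °C dark; AlphaScreen readout.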
Each line names hits and unclear results; the compound was inactive in the other large screens. This is a sample that favours compounds with a hit; in the whole collection about 5.6% have one here. Unless noted, calls come from the whole dose curve; as a rule, active = well fitted curve in the direction sought with a large enough effect; inconclusive = small, poorly fitted or top-dose-only effect, or another doubt; inactive = no such curve, though single readings can be large; an effect the other way counts as inactive or inconclusive.

O=C(Cc1ccccc1)NCCc1cccc(Cl)c1	RORg inh inconclusive
Cc1ccc2[nH]c(O)c(N=Nc3nc4ccccc4s3)c2c1	RORg inh 2.82µM
COc1ccccc1-n1cc(CN2CCN(CC=C(C)C)C(CCO)C2)cn1 (stereo not drawn)	none
COc1ccc(CN(Cc2nc3ccccc3c(=O)[nH]2)C(=O)C(C)(C)C)cc1	RORg inh 13µM
O=C(CCl)Nc1cccc2ncccc12	VP16 counter inconclusive, RORg inh 17.8µM
COc1ccc(-c2n[nH]c(C)c2-c2ccc(Cl)cc2)c(O)c1	VP16 counter 7.08µM, RORg inh 3.98µM
Fc1c(F)c(-n2nnc3ccccc32)c(F)c(F)c1Cl	none (no result: PKM2 activator)
O=C1N/C(=N/N=C/c2ccco2)SC1Cc1ccccc1 (stereo not drawn)	VP16 counter 2.51µM, RORg inh 1µM (no result: CtBP-E1A inh)
COc1ccc(S(=O)(=O)N2CCOCC2)cc1NC(=O)CCOc1ccc(C(C)(C)C)cc1	none (no result: VP16 counter, RORg inh, PKM2 activator)
S=C(NCCc1ccccc1)Nc1ccc(Cl)cc1Cl	VP16 counter 15.8µM, RORg inh 3.98µM
COc1ccc(NC(=O)C(c2ccc(C#N)cc2)n2c(=O)c(-c3cc4ccccc4[nH]3)nc3ccccc32)cc1 (stereo not drawn)	none (no result: VP16 counter, RORg inh, PKM2 activator)
Cc1nn(-c2ccccc2)c2sc(C(=O)NNC(=O)COc3ccccc3)cc12	VP16 counter 10µM, RORg inh 7.1µM, CtBP-E1A inh inconclusive, Six1-Eya2 inh inconclusive
Cc1cc(C)cc(N2C(=O)CCN(Cc3ccccc3)C2=O)c1	none
CC1(C(=O)Nc2ccc3ccccc3c2)CC1(Br)Br (stereo not drawn)	VP16 counter inconclusive, RORg inh 11.2µM
O=C(Nc1ccc2ccccc2c1)c1ccc(Cl)cc1	VP16 counter inconclusive, RORg inh inconclusive (no result: CtBP-E1A inh)
COc1cc(/C=N/NC(=O)c2ccc(COc3cc(C)ccc3C(C)C)cc2)cc(OC)c1O	VP16 counter 16µM, RORg inh inconclusive
Cc1ccn2c(-c3csc(NCc4ccccc4)n3)c(C)nc2c1	VP16 counter inconclusive, RORg inh 14µM
CC(=O)OCC(NC(=O)C1CCCN1C(=O)OC(C)(C)C)C1OC(n2cc(F)c(=O)[nH]c2=O)C(OC(C)=O)C1OC(C)=O (stereo not drawn)	none (no result: CtBP-E1A inh, PKM2 activator, Six1-Eya2 inh)
CC(C)[C@H](/C=C/C[Si](C)(C)C)[C@H](C)C(O)/C=C/CCCOC(=O)C(C)(C)C (stereo partly drawn)	none (no result: CtBP-E1A inh, PKM2 activator, Six1-Eya2 inh)
CCOC(=O)c1csc(NC(=O)c2cc3ccccc3o2)n1	VP16 counter inconclusive, RORg inh 3.2µM
C/C(=N\Nc1nc2ccccc2[nH]1)c1ccc2c(c1)OCO2	VP16 counter 11µM, RORg inh 3.2µM, CtBP-E1A inh inconclusive, Six1-Eya2 inh inconclusive
Fc1ccc(CNC(=S)NC2CCCC2)cc1	VP16 counter inconclusive, RORg inh 8.9µM
Cc1ccc(-c2cc(-c3cccs3)[nH]n2)c(O)c1	VP16 counter inconclusive, RORg inh 11.2µM
CCN(c1ccccc1)S(=O)(=O)c1ccc(OC)c(NC(=O)c2cc(Cl)ccn2)c1	none (no result: VP16 counter, RORg inh, PKM2 activator)
C/C(=N\NC(=O)c1cccc([N+](=O)[O-])c1)c1cccs1	VP16 counter 6.3µM, RORg inh 4µM
C=CCNC(=O)COc1coc(CN2CCN(C(=O)c3ccco3)CC2)cc1=O	none (no result: VP16 counter, RORg inh, PKM2 activator)
CC(=O)N(Cc1ccc(F)cc1)Cc1nc2ccccc2c(=O)[nH]1	VP16 counter inconclusive, RORg inh 16µM (no result: CtBP-E1A inh)
Cc1ncn(-c2ccccc2)c1-c1ccccc1	none (no result: VP16 counter, RORg inh, PKM2 activator)
CC(C)([CH2][Sn]([CH2]C(C)(C)c1ccccc1)([CH2]C(C)(C)c1ccccc1)[O][Sn]([CH2]C(C)(C)c1ccccc1)([CH2]C(C)(C)c1ccccc1)[CH2]C(C)(C)c1ccccc1)c1ccccc1	none (no result: CtBP-E1A inh, PKM2 activator, Six1-Eya2 inh)
O=C(NC(=S)Nc1ccc(Cl)cc1)c1ccccc1	VP16 counter inconclusive, RORg inh 20µM
c1ccc(Nc2nc(-c3cccs3)cs2)nc1	VP16 counter inconclusive, RORg inh inconclusive
COc1cccc(/C=N/NC(=O)CC(C)O)c1OC/C=C/c1ccccc1 (stereo not drawn)	VP16 counter 16µM, RORg inh 11µM
Cc1ccc(C)c(NC(=S)NC2CC3CCCC(C2)N3CC(C)C)c1 (stereo not drawn)	VP16 counter inconclusive, RORg inh 14µM
CC1(C)S/C(=N/N=C/c2ccco2)NC1=O	VP16 counter 7.9µM, RORg inh 13µM
OCCN1CCN(Cc2cc(Cl)c3cccnc3c2O)CC1	VP16 counter 10µM, RORg inh 5.6µM, CtBP-E1A inh -95, Six1-Eya2 inh -90
Cc1cccc(CN(C)C[C@H]2OCc3cnnn3CCCC(=O)N([C@H](C)CO)C[C@@H]2C)c1	none (no result: VP16 counter, RORg inh, PKM2 activator)
CCOC(=O)N1CCC(n2c(=S)[nH]c3ccccc3c2=O)CC1	VP16 counter 7.08µM, RORg inh 8.91µM
COCCNC(=O)CSc1nc(-c2ccccc2)c(-c2ccccc2)o1	none
O=C(CN1CCN(Cc2ccccc2)CC1)N/N=C/c1ccc(Br)s1	VP16 counter 10µM, RORg inh 5.62µM
CCn1c(COc2ccccc2C)nc2ccccc21	VP16 counter inconclusive, RORg inh inconclusive, PKM2 activator inconclusive
COc1cccc(NC(=O)c2ccc(NC(=O)C3CC(=O)OC34CCCCC4)cc2)c1 (stereo not drawn)	CtBP-E1A inh -80, Six1-Eya2 inh inconclusive
Cc1ccc(OCCC(=O)OC(C)C(=O)Nc2c(C)n(C)n(-c3ccccc3)c2=O)cc1 (stereo not drawn)	none (no result: VP16 counter, RORg inh, PKM2 activator)
COc1ccc(CN(C(=O)c2cccs2)C(C(=O)NC2CCCCC2)c2ccc3ncccc3c2)cc1 (stereo not drawn)	RORg inh 35µM
COc1cc(-c2nc3ccccn3c2/N=C/c2cc(OC)c(OC)c(OC)c2)ccc1O	none (no result: VP16 counter, RORg inh, PKM2 activator)
CC(Sc1ncccn1)C(=O)N1CCc2ccccc21 (stereo not drawn)	none (no result: VP16 counter, RORg inh, PKM2 activator)
COc1cccc(C(=O)NC(=S)Nc2nnn(C)n2)c1	VP16 counter 11.2µM, RORg inh 8.91µM
Cc1cc(C(F)(F)F)c2c(N)c(C(=O)Nc3cc(C)on3)sc2n1	VP16 counter 4µM, RORg inh 7.1µM
Nn1c(=S)[nH]c2sc3c(c2c1=O)CCCC3	none (no result: VP16 counter, RORg inh, PKM2 activator)
S=C(NCc1ccccc1)NCc1ccc(Cl)cc1	VP16 counter inconclusive, RORg inh inconclusive
Cc1nn(CCCC(=O)NCCc2ccccc2)c(=O)c2nccn12	none
Cc1cc(C)n(-c2ccc(C(=O)Nc3cccc([N+](=O)[O-])c3)cc2)n1	none (no result: CtBP-E1A inh)
Cc1cc(N2CCCC2)nc2ccc(NC(=S)NCCCOC(C)C)cc12	VP16 counter inconclusive, RORg inh 11µM
CC(=O)c1ccc(N2CCN(C(=S)Nc3ccc(Oc4ccccc4)cc3)CC2)cc1	VP16 counter 4.47µM, RORg inh 3.16µM
CC1(C(=O)Nc2cccnc2)Cc2c(-c3cccc(C(F)(F)F)c3)ccnc2O1 (stereo not drawn)	none (no result: VP16 counter, RORg inh, PKM2 activator)

Assay outcomes from PubChem.
